Screening data deposited in PubChem BioAssay by National Center for Advancing Translational Sciences (NCATS).
A selection: hits, their analogues and other compounds. The true share with any hit is near 19%.
Pf growth 48h: P. falciparum growth inhibition at 48 hours (one generation); 5.9% of 310,000 active; Potency, µM (highest dose often 28.7 µM), most hits filed as inhibitors; P. falciparum luciferase growth in erythrocytes, 48 h; AID 504832
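Parasite viability was followed by luminescence of a genomically integrated firefly luciferase. Cultures held 0.1% parasitemia at 2% hematocrit (final), incubated under 5% CO2 at 37 C.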
SARS PLpro yeast: SARS-CoV PLP inhibition in yeast | S. cerevisiae expressing SARS-CoV PLpro, growth rescue | Potency, µM (titrated, usually from 32.9 µM), actives largely listed as activators | 0.19% of 330,000 active | AID 485353; calls by dose curve; note: nearly all actives have a fitted effect of over 55% in size
CHX counter: counter-screen for Shiga toxin inhibitors: cycloheximide protein synthesis inhibition; AID 2314; 12% of 300,000 active; max response, %; cell reporter, cycloheximide protein synthesis inhibition counterscreen; in the data active = max response mostly above about 13%, no sharp cut-off; inactive = mostly below about 14%; note: read at 38.3 µM for the half of the compounds with a filed dose
AMA1 RON2 block: disrupts binding of P. falciparum AMA1 to RON2 | AlphaScreen AMA1-biotinylated RON2 peptide binding | Potency, µM (titrated, usually from 58.2 µM), most hits filed as inhibitors | 0.2% of 360,000 active; note: nearly all actives have a fitted effect of over 45% in size
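AMA1 (3D7) with his tag at 25 nM final met compounds first, then biotinylated RON2 peptide at 25 nM; detection used donor plus acceptor beads, 10 µg/mL apiece, read by AlphaScreen after 30 min at room temperature.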
Pf growth 96h: P. falciparum growth inhibition at 96 hours; P. falciparum luciferase reporter growth, 96 h; Potency, µM (series often up to 28.7 µM), usual class: inhibitors; 6.9% of 320,000 active; AID 504834
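96 h incubation, 37 C, 5% CO2, of luciferase-reporter P. falciparum-infected RBCs (2% hematocrit, 0.05% parasitemia final) with test compounds; endpoint luminescence.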
Shiga toxin inh: blocks Shiga toxin action in Vero cells; Vero cells, Shiga toxin protein synthesis inhibition reporter; inhibition, % at 38.7 µM; 9.2% of 290,000 active; in the data active = inhibition mostly above about 28%, no sharp cut-off; inactive = mostly below about 43%
Of the large screens only hits and unclear results are named; the others gave an inactive call. Unless noted, calls come from the whole dose curve; as a rule, active = well fitted curve in the direction sought with a large enough effect; inconclusive = small, poorly fitted or top-dose-only effect, or another doubt; inactive = no such curve, though single readings can be large; an effect the other way counts as inactive or inconclusive.

Cc1cc(NC(=O)CCC(=O)N(c2ccccc2)C(C(=O)NCC2CCCO2)c2cccnc2)no1 (stereo unspecified)	Pf growth 96h 10.4µM
CC[n+]1cccc(-c2nc3ccccc3s2)c1	CHX counter 39, Pf growth 96h inconclusive
O=C(Cc1cccc2ccccc12)Nc1ccccc1C(=O)O	none (no result: Pf growth 48h)
Fc1ccc(CNc2ncnc3c2cnn3-c2ccccc2)cc1	none (no result: SARS PLpro yeast)
COc1ccccc1NC(=O)Cn1nnc(-c2ccccc2NC(=O)c2cc3ccccc3oc2=O)n1	CHX counter 39.3, Shiga toxin inh 80.1
CCc1ccc(Nc2ncc3c(n2)CC(C)CC3=O)cc1 (stereo unspecified)	CHX counter 47.4, Pf growth 96h inconclusive, Shiga toxin inh 96.3
CCOc1cccc2sc(N(CCN(CC)CC)C(=O)c3cccc([N+](=O)[O-])c3)nc12	Pf growth 48h inconclusive
COc1ccc(/C=N/NC(=O)c2ccccc2O)cc1Cn1cc(Cl)cn1	CHX counter 15.7
COc1cccc(C(=O)NCCSc2ccc(C)cc2)c1	CHX counter 21, Pf growth 96h inconclusive
CCC1Nc2ncnc(N3CCc4ccccc4C3)c2N(Cc2ccc(Br)cc2)C1=O (stereo unspecified)	none (no result: Pf growth 48h, SARS PLpro yeast, CHX counter, Pf growth 96h, Shiga toxin inh)
O=C1OCC(CO)(CO)N=C1NNc1ccccc1[N+](=O)[O-]	Pf growth 48h inconclusive, CHX counter 42.8, Pf growth 96h inconclusive, Shiga toxin inh 57.8
Cc1cc(O)c(C(C)C)cc1NC(=O)Nc1cccc2ccccc12	Pf growth 48h 10.4µM, Pf growth 96h inconclusive
Cc1c(NC(=O)C(=O)/C=C(\O)c2ccc(Br)cc2)c(=O)n(-c2ccccc2)n1C	none
CCC(C)Sc1ccc([C@@H]2[C@@H]3C(=O)N(CC)C(=O)[C@@H]3[C@]3(C(=O)OC)CCCCN23)cc1 (stereo partly specified)	none (no result: Pf growth 48h, CHX counter, Pf growth 96h, Shiga toxin inh)
COc1ccc(OC)c(-c2nc(C(=O)NCC3CCCO3)cc3c2[nH]c2ccccc23)c1 (stereo unspecified)	Pf growth 48h inconclusive, Pf growth 96h inconclusive
O=C(NC1CCCCC1)N1CCC(c2nc3ccccc3[nH]2)CC1	none
O=C(OCC(=O)N1CCN(C(=O)c2ccco2)CC1)c1cc(-c2ccc(Cl)c(Cl)c2Cl)nc2ccccc12	Pf growth 96h inconclusive (no result: Pf growth 48h)
Cc1cccc(/C=N/NC(=O)c2ccncc2)n1	none
O=C(OCCN1CCCC1)C1(c2ccccc2)CCCC1	Pf growth 96h 0.74µM
N/C(Cc1ccc(Cl)cc1)=N\OC(=O)CCc1ccccc1	none (no result: Pf growth 48h, SARS PLpro yeast, CHX counter, Pf growth 96h, Shiga toxin inh)
CCCC(c1nnnn1CCOC)N1CCN(c2nc3ccccc3s2)CC1 (stereo unspecified)	Pf growth 48h inconclusive
CCC(CO)Oc1cc(NC(=O)c2ccccc2Cl)c2ncn(C(C)C)c2c1 (stereo unspecified)	none (no result: Pf growth 48h, CHX counter, Pf growth 96h, Shiga toxin inh)
N#C/C(=N/Nc1ccccc1[N+](=O)[O-])C(N)=S	none
Cc1cc(C)c(S(=O)(=O)N2CCOC2CNC(=O)C(=O)NCCCN2CCOCC2)c(C)c1 (stereo unspecified)	CHX counter 34.6, Pf growth 96h inconclusive, Shiga toxin inh 80.1
CCOc1ccccc1NC(=O)Cn1c(=O)n(-c2ccc(OC)cc2OC)c(=O)c2c(C)c(C(=O)N(CC)CC)sc21	Pf growth 48h inconclusive
Cc1ccc(CNC(=O)CCc2ccc(S(=O)(=O)NC3CCCCC3)cc2)cc1	none (no result: Pf growth 96h)
c1ccc(Oc2cc(-c3ccccc3)nc(-c3ccccc3)n2)cc1	Pf growth 96h inconclusive
O=C(O)/C=C(/c1ccccc1)C(F)(F)F	none (no result: Pf growth 48h, SARS PLpro yeast, CHX counter, Pf growth 96h, Shiga toxin inh)
CC(=O)c1cccc(NC(=S)NC(=O)C(C)C)c1	none
N#Cc1c(NC(=O)COC(=O)C2CC3C=CC2C3)oc(-c2ccccc2)c1-c1ccccc1 (stereo unspecified)	Pf growth 96h 9.3µM
COc1ccc(N2CCn3c2nc2c3c(=O)n(CCCc3ccccc3)c(=O)n2C)c(OC)c1	Pf growth 48h inconclusive, Pf growth 96h inconclusive
CC(C)[C@@H]1Cc2[nH][nH]c(=O)c2[C@H](C(C)C)O1	none (no result: Pf growth 48h, SARS PLpro yeast, CHX counter, Pf growth 96h, Shiga toxin inh)
CCOc1ccc(NC(=O)[C@@H](NC(=O)c2ccccc2Br)C(C)C)cc1	Pf growth 96h 15µM (no result: Pf growth 48h)
CN1CCN(C(=O)C2CCCN(S(=O)(=O)c3ccc(F)cc3)C2)CC1 (stereo unspecified)	Pf growth 48h inconclusive, AMA1 RON2 block inconclusive, Pf growth 96h inconclusive
CCc1ccc(/C(C)=N\Nc2ccc([N+](=O)[O-])cc2)cc1	CHX counter 19, Pf growth 96h 4.1µM
COc1ccc(-c2cc(C(=O)Nc3c(C)nn(Cc4ccccc4Cl)c3C)no2)cc1OC	Pf growth 48h inconclusive
CC1CCc2sc(-c3n[nH]c(=S)o3)cc2C1 (stereo unspecified)	CHX counter 18.8, Shiga toxin inh 41.0
CC(Oc1cccc(Cl)c1)C(=O)Nc1ccc(S(=O)(=O)N(C)C2CCN(C)CC2)cc1 (stereo unspecified)	Pf growth 48h 9.28µM, Pf growth 96h inconclusive (no result: CHX counter, Shiga toxin inh)
COc1ccc(NC(=O)c2ccc(-c3ccc(OC)cc3)s2)cc1	Pf growth 96h inconclusive, Shiga toxin inh 72
O=C(CCN1C(=O)COc2ccccc21)NCCCN1CCN(c2ccccc2F)CC1	Pf growth 96h 2.6µM
CCC1CCc2sc(C(=O)O)cc2C1 (stereo unspecified)	Pf growth 96h 3.29µM
CN(C(=O)Nc1ccccc1)C1CCS(=O)(=O)C1 (stereo unspecified)	Pf growth 96h 2.33µM
c1ccc(CCN(Cc2ccccc2)C2CCN(C3CCCC3)CC2)cc1	Pf growth 48h inconclusive, Pf growth 96h inconclusive
CC(NC(=O)CNC(=O)c1ccccc1F)c1ccc(-n2ccnc2)cc1 (stereo unspecified)	none (no result: CHX counter, Shiga toxin inh)
Cc1ccn2cc(-c3cccc(NS(C)(=O)=O)c3)nc2c1	CHX counter 59.6, Shiga toxin inh 59.0
COc1ccccc1C(=O)NC(=S)Nc1ccccc1N1CCCC1	CHX counter 28, Pf growth 96h 3.7µM (no result: AMA1 RON2 block)
COC(=O)C[C@H]1C=C[C@H](NC(=O)Nc2ccccc2F)[C@@H](CO)O1	none (no result: Pf growth 48h, SARS PLpro yeast, CHX counter, Pf growth 96h, Shiga toxin inh)
COc1cc(-c2nc3cccc(C)n3c2NCC2CCCO2)ccc1O (stereo unspecified)	Pf growth 48h inconclusive, Pf growth 96h inconclusive
Cc1nc2ccc(NC(=O)CCC3CCCC3)cc2s1	CHX counter 45, Shiga toxin inh 97
CCOCCCNC(=O)CN1C(=O)/C(=C/c2ccccc2C)Sc2ccccc21	Pf growth 96h inconclusive
Cn1cccc1CC(=O)N/N=C/C=C/c1ccco1	none
CCCN(CC(=O)Nc1ccccc1C)C(=O)c1ccc(N2CCCC(C)C2)c([N+](=O)[O-])c1 (stereo unspecified)	none (no result: Pf growth 48h, SARS PLpro yeast, CHX counter, Pf growth 96h, Shiga toxin inh)
